Unmarked numbers belong to inactive results. Calls follow the shape of the dose curve; as a rule, active = well fitted activation curve with a large enough effect; inconclusive = small, poorly fitted or top-dose-only effect; inactive = no such curve, though single readings can be large or run the other way.
These compounds were tested against Parathyroid hormone/parathyroid hormone-related peptide receptor (Homo sapiens) (UniProt Q03431) (assay: qHTS for PTHR1 Agonists: Optimization Screen against the NCGC LOPAC library (AID 1347079; also: 0% is about no effect)). Conditions: HEK293 GP2 PTHR1 GloSensor cAMP luminescence, 1 h; series mostly up to 57.1 µM; activation: at the top concentration.
Sequence of Parathyroid hormone/parathyroid hormone-related peptide receptor (Homo sapiens) (Q03431 whole entry, looked up): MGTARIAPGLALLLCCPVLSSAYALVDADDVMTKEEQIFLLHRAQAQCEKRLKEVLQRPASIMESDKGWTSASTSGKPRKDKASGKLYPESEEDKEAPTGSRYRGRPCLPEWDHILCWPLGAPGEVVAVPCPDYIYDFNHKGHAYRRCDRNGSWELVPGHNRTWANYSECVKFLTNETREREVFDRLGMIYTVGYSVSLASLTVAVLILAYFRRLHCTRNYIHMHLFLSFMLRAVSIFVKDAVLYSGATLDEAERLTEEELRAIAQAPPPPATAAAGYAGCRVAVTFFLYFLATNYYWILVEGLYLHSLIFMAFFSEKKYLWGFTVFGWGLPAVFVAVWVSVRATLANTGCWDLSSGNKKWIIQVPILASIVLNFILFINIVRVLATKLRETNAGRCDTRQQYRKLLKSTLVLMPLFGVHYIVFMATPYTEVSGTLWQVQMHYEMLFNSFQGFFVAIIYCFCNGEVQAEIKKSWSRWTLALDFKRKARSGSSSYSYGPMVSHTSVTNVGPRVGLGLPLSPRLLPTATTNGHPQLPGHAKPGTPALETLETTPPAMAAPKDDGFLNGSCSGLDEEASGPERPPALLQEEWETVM
Description: The goal of the proposed studies is to discover new compounds that act as potent agonists on the parathyroid hormone receptor type-1 (PTHR1). The PTHR1 plays critical roles in maintaining blood calcium and phosphate levels, as well as in controlling bone remodeling. PTHR1 agonists could thus be useful for treating diseases such as hypoparathyroidism and osteoporosis. In the former disease, an agonist drug would help maintain normal blood calcium and phosphate levels under conditions of parathyroid hormone deficiency. In the latter disease, an agonist drug would stimulate new bone formation and thus reduce the risk of fracture, under conditions of bone fragility, as occurs in aging. We performed an optimization assay of the quantitative high-throughput screening (qHTS) for the parathyroid hormone receptor type-1 (PTHR1) against the NCGC LOPAC library collection of […] compounds using a unique HEK-293-derived cell line (GP2) that expresses the PTHR1 and a GloSensor cAMP reporter construct. Increase in signal (activation / agonist) is the desired outcome for compounds of interest. NIH Chemical Genomics Center [NCGC] NIH Molecular Libraries Probe Production Centers Network [MLPCN] MLPCN Grant: P01 DK011794 Assay Submitter (PI): Thomas Gardella PhD, Massachusetts General Hospital
Reagents / Controls: M-PTH (1-15) peptide hormone fragments was provided by the assay provider and was used as a control. Column 1 was treated with M-PTH titration (1:2 dilution) beginning with a final concentration of 10uM. Column 2 was treated with M-PTH final concentration of 10uM. Columns 3 and 4 were treated with DMSO only to assess background and noise signal. Assay Steps: Four microLiter of cells suspension was dispensed in a 1536-well assay plate at a final density of 3000 cells/well. The plates were incubated overnight, after which 4uL of 0.5mM of BloTium Luciferin plus 0.5mM IBMX was added. Next, the plate was incubated at 37C for 1hr before 23nL of compound (at various final concentrations from 40uM to 0.32uM) and control were added using a 1536-well array Kalypsys pin-tool. The treated plates were again incubated at 37C for another hour. Luminescence signal was obtained using the PerkinElmer ViewLux plate reader after 15min or room temperature incubation.

Structure (SMILES) | activation [%]
Clc1ccc2c(c1)N=C(N1CCNCC1)c1ccccc1N2 | -28.3
CC(C)N(CCC(=O)c1ccc2ccccc2c1)Cc1ccccc1 | -21.8
O=C1NC(=O)/C(=C/c2ccc3c(c2)OC(F)(F)O3)S1 | -21.1
COc1cccc2c1[C@@H]1CN(CCCCn3c(=O)[nH]c4c(sc5ncc(-c6ccccc6)nc54)c3=O)C[C@@H]1CO2 | -5.54
C[N+](C)(C)CCO | 7.07
Nc1ncnc2n[nH]c(Nc3ccc(F)cc3)c12 | -3.79
COC(=O)C1=CO[C@@H](O)[C@@H]2C(CO)=CC[C@H]12 | 17.9
CN(C)c1cc2c(Nc3ccc4c(cnn4Cc4ccccc4)c3)ncnc2cn1 | -12.5
COc1ccccc1N1CCN(CCN2C(=O)CC3(CCCC3)CC2=O)CC1 | -1.92
O=[N+]([O-])c1ccc(-c2nc(-c3ccc(F)cc3)c(-c3ccncc3)[nH]2)cc1 | 53.4
CCN(CC)CCNC(=O)c1ccc(NS(C)(=O)=O)cc1 | 15.3
N[C@@H](Cn1ccc(=O)c(O)c1)C(=O)O | -5.19
Cc1nn(-c2ccccc2)c(C)c1/C=N/N1CCN(Cc2ccccc2)CC1 | -28.1
O=C1NC(c2cccc([N+](=O)[O-])c2)=CCN1c1ccccc1O | 15.1
NC(N)=NCCCCN=C(N)N | -16.8
Cn1cnc2c(NCc3ccccc3)nc(NCCO)nc21 | 11.6
Brc1ccc([C@H]2CN3CCSC3=N2)cc1 | 31.7

From PubChem BioAssay (NCATS)
